Source: PubChem
Rows were chosen to be rich in hits. Some 19% of all compounds tested hit in one or more screens of this group.
HT1080 IDH1KD tx – HT-1080 IDH1 knockdown cell toxicity (counter line) | HT-1080 IDH1 knockdown viability, ATP luminescence, 48 h | Potency, µM (highest dose often 46.1 µM), for the others: at the highest dose activity, negative = toxicity, most hits filed as cytotoxic | 2% of 360,000 active;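 further: potency means the concentration at half of the fitted maximal effect; 0% = DMSO wells and -100% = cell-free medium wells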
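Viability of IDH1-knockdown HT-1080 fibrosarcoma cells was assessed by CellTiter-Glo after 48 h at 37 °C with titrated compound; concentration-effect curves were classified by fit quality and response size.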
TDP1 cell noCPT – qHTS for Inhibitors of human tyrosyl-DNA phosphodiesterase 1 (TDP1): qHTS in cells in absence of CPT | DT40 Tdp1-/- hTDP1 cells, no CPT, ATP luminescence, 48 h | Potency, µM (titrated, usually from 46.2 µM), for the others: at the top dose activity change, negative = growth inhibition, hits mostly inhibitors | 15% of 420,000 active | AID 686978, 2013; further: potency means the concentration at half of the fitted maximal effect; nearly all actives have a fitted effect of over 55% in size
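Cells were dispensed at 400 per well, compounds added by pin tool, plates incubated ≥48 hr at 37 °C, then CellTiter-Glo added for 30 min at room temperature before luminescence reading. Line: DT40 Tdp1-/- complemented with hTDP1; camptothecin omitted.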
HT1080NT lethal – kills 2HG-producing HT-1080-NT fibrosarcoma cells; HT-1080-NT fibrosarcoma viability, CellTiter-Glo ATP luminescence, 48 h; Potency, µM (doses to about 46.1 µM), for the others: at the highest dose activity, negative = less viability, most hits filed as cytotoxic; 1.6% of 360,000 active;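 further: NT is the 2HG producing partner of a matched IDH1 knockdown line; potency means the concentration at half of the fitted maximal effect; 0% = DMSO-treated cells and -100% = media-only wells without cells; nearly all actives have a fitted effect of over 55% in size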
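Viability by CellTiter-Glo luminescence after 48 h compound exposure at 37C of HT-1080-NT cells (750/well, RPMI, 5% FBS). % activity scaled between DMSO wells and medium-only wells, then curve-fitted and categorized by curve class.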
TDP1 cell CPT – growth inhibition of DT40 Tdp1-/-;hTDP1 cells with camptothecin (screen for TDP1 inhibitors); chicken DT40 Tdp1-/-;hTDP1 cells + 20 nM CPT, ATP luminescence, 48 h; Potency, µM (series often up to 46.2 µM), inactives show at the highest dose activity change, negative = growth inhibition, usual class: inhibitors; 12% of 420,000 active; AID 686979; further: potency means the concentration at half of the fitted maximal effect; nearly all actives have a fitted effect of over 55% in size
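Chicken DT40 Tdp1-/- cells complemented with human TDP1, 400 cells/well, exposed to compounds plus 20 nM camptothecin for at least 48 h at 37 C; viability read as ATP content by CellTiter-Glo luminescence.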
IL-1B inflam inh – blocks inflammasome-driven IL-1 beta release; THP-1 LPS/ATP IL-1B secretion, AlphaLISA, 16 h; active compounds read low; activity change, % at 57.5 µM; 4.7% of 360,000 active; in the data active means activity change below about -50%; inconclusive means mostly about -30% to -49%
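Secreted IL-1B measured by AlphaLISA bead assay after 16 h compound exposure of THP-1 cells; compounds (final up to 57.5 uM) added 1 h before LPS (250 ng/mL) and ATP (1.25 mM) stimulation; lower signal means less secretion.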
* hit, by the source's call; ! = repeats disagree; [ ] = remark or other dose. Unless noted, the call rests on the fitted dose curve; in most records, active means well fitted curve in the direction sought with a large enough effect; inconclusive means small, poorly fitted or top-dose-only effect, or another doubt; inactive means no such curve, though single readings can be large; an effect the other way counts as inactive or inconclusive. Unless noted, on the % scale 0 is the no-effect control and ±100 the full control effect.

Results for COCCn1c(=O)c(C)nc2cnc(Nc3ccccc3)nc21 ?
TDP1 cell noCPT: 0%; TDP1 cell CPT: 6%

How did COc1c(C)cc(NS(=O)(=O)c2ccc3c(c2)OCCO3)cc1C do in these assays?
TDP1 cell noCPT: 2.6µM*; TDP1 cell CPT: 9.2µM*

What do the screens show for `C[C@H](O)[C@@H]1CN2CCc3c([nH]c4ccc(-c5ccc6c(c5)OCO6)cc34)[C@@H]2C[C@@H]1N(C)C(=O)NC1CCCCC1`?
HT1080 IDH1KD tx: 1%; TDP1 cell noCPT: inconclusive; HT1080NT lethal: 0%; TDP1 cell CPT: -5%; IL-1B inflam inh: 8

What do the screens show for `Cc1ccc(S(=O)(=O)N(CCc2ccccc2)CC(=O)Nc2ccc(Br)cc2)cc1`?
TDP1 cell noCPT: 16µM*; TDP1 cell CPT: inconclusive

Results for Cc1ccc(C)c(CNC(=O)c2ccc3c(c2)nc2n3CCCCC2)c1 ?
TDP1 cell noCPT: 18µM*; TDP1 cell CPT: inconclusive

What do the screens show for `CCOC(=O)c1ccc(N2C(=O)c3n[nH]c(C)c3C2c2cccnc2)cc1` (configuration not stated)?
HT1080 IDH1KD tx: 7%; TDP1 cell noCPT: -24%; HT1080NT lethal: 1%; TDP1 cell CPT: -26%; IL-1B inflam inh: -3

How did CC(=O)c1c(C)[nH]c(C(=O)CSc2nnc(-c3ccco3)o2)c1C do in these assays?
HT1080 IDH1KD tx: -4%; TDP1 cell noCPT: 15µM*; HT1080NT lethal: -1%; TDP1 cell CPT: inconclusive; IL-1B inflam inh: -23

What do the screens show for `CC(=O)Nc1ccc(C(=O)NNC(=O)C2C3CCCCC32)cc1` (configuration not stated)?
HT1080 IDH1KD tx: 4%; TDP1 cell noCPT: 3%; HT1080NT lethal: 6%; TDP1 cell CPT: 0%; IL-1B inflam inh: 20

What do the screens show for `CC[C@](N)(CCC(=O)O)C(=O)O`?
TDP1 cell noCPT: 19µM*!; TDP1 cell CPT: -2%

How did C=CCn1c2ccccc2c2nnc(SCCN3CCOCC3)nc21 do in these assays?
HT1080 IDH1KD tx: -3%; TDP1 cell noCPT: inconclusive; HT1080NT lethal: 0%; TDP1 cell CPT: -26%; IL-1B inflam inh: -71*

Results for Cc1nn2c(=O)cc(CSc3nc4ccccc4[nH]3)nc2s1 ?
HT1080 IDH1KD tx: 6%; TDP1 cell noCPT: -15%; HT1080NT lethal: -13%; TDP1 cell CPT: -14%; IL-1B inflam inh: 2

Results for CSc1ccc(CCNC(=O)c2ccc3c(Cl)c4c(nc3c2)CCCC4)cc1 ?
TDP1 cell noCPT: 23µM*; TDP1 cell CPT: inconclusive

How did Cc1nn(C)c(C)c1NC(=O)CCCSc1nc(-c2ccco2)cc(C(F)(F)F)n1 do in these assays?
HT1080 IDH1KD tx: -11%; TDP1 cell noCPT: inconclusive; HT1080NT lethal: -3%; TDP1 cell CPT: inconclusive; IL-1B inflam inh: inconclusive

What do the screens show for `Cc1cc(C)c2c(n1)sc1c(N3CCN(C)CC3)ncnc12`?
HT1080 IDH1KD tx: 0%; TDP1 cell noCPT: 13µM*; HT1080NT lethal: 3%; TDP1 cell CPT: inconclusive

How did CCOC(=O)c1c(NC(=O)CSc2ncnc3ccccc23)sc(C)c1C do in these assays?
HT1080 IDH1KD tx: 9%; TDP1 cell noCPT: 15µM*; HT1080NT lethal: 23%; TDP1 cell CPT: inconclusive; IL-1B inflam inh: 24

How did CC1CCCN(c2nc(-c3ccccc3O)nc3ccccc23)C1 (configuration not stated) do in these assays?
TDP1 cell noCPT: inconclusive; TDP1 cell CPT: -30%

Results for COc1cccc2cc(-c3nnc(-c4ccccc4)o3)c(=O)oc12 ?
HT1080 IDH1KD tx: 20%; TDP1 cell noCPT: -17%; HT1080NT lethal: 24%; TDP1 cell CPT: 1%; IL-1B inflam inh: inconclusive

How did CCCCc1c(O)nc(SCC(=O)N2CCOCC2)n(-c2ccccc2OC)c1=O do in these assays?
HT1080 IDH1KD tx: 16%; TDP1 cell noCPT: -10%; HT1080NT lethal: 19%; TDP1 cell CPT: -4%; IL-1B inflam inh: -8

Results for O=C(c1ccc2nc[nH]c2c1)N1CCN(c2ncc(C(F)(F)F)cc2Cl)CC1 ?
HT1080 IDH1KD tx: -15%; TDP1 cell noCPT: 18µM*; HT1080NT lethal: -1%; TDP1 cell CPT: 15µM*; IL-1B inflam inh: -14

What do the screens show for `CN1CCCC1CCNc1ccc2oc3ccccc3c(=O)c2c1` (configuration not stated)?
HT1080 IDH1KD tx: -2%; TDP1 cell noCPT: inconclusive; HT1080NT lethal: -19%; TDP1 cell CPT: inconclusive; IL-1B inflam inh: -79*

How did NC1(C#Cc2ccc3oc(=O)c(-n4cc(-c5ccsc5)nn4)cc3c2)CCCCC1 do in these assays?
HT1080 IDH1KD tx: -18%; TDP1 cell noCPT: 8.2µM*; HT1080NT lethal: -2%; TDP1 cell CPT: 8.2µM*; IL-1B inflam inh: -99*

How did O=C(Nc1ccccc1)NC1CCN(Cc2ccccc2)CC1 do in these assays?
HT1080 IDH1KD tx: -1%; TDP1 cell noCPT: -1%; HT1080NT lethal: -3%; TDP1 cell CPT: -13%; IL-1B inflam inh: -28

How did O=C1CCCc2ccccc2N1Cc1ccccc1Cl do in these assays?
HT1080 IDH1KD tx: -8%; TDP1 cell noCPT: inconclusive; HT1080NT lethal: -7%; TDP1 cell CPT: inconclusive; IL-1B inflam inh: -8

How did CC1Cc2cc(S(=O)(=O)NCCC(=O)NCc3ccc(F)cc3)ccc2N1C(=O)C1CC1 (configuration not stated) do in these assays?
HT1080 IDH1KD tx: -11%; TDP1 cell noCPT: inconclusive; HT1080NT lethal: 3%; TDP1 cell CPT: inconclusive; IL-1B inflam inh: -16

How did C=CCn1c(C)cc(C(=O)CN2C(=O)NC3(CCCc4ccccc43)C2=O)c1C (configuration not stated) do in these assays?
HT1080 IDH1KD tx: -9%; TDP1 cell noCPT: inconclusive; HT1080NT lethal: -7%; TDP1 cell CPT: inconclusive; IL-1B inflam inh: -22

What do the screens show for `Cc1ccc(/C=C/C(=O)OC(C)C(=O)Nc2ccc(Cl)cn2)o1` (configuration not stated)?
HT1080 IDH1KD tx: 2%; TDP1 cell noCPT: 16µM*; HT1080NT lethal: 17%; TDP1 cell CPT: 13µM*; IL-1B inflam inh: inactive
